In PubChem BioAssay (NCATS):
Records with an inconclusive call do not appear. Entries that show only a call come without a potency. Calls of active or inactive are those of the source. Calls follow the shape of the dose curve; as a rule, active = well fitted cell-killing curve with a large enough effect; inconclusive = small, poorly fitted or top-dose-only effect; inactive = flat fitted curve, though single readings scatter.
Potency is read from the fitted curve at half-maximal effect.

Assay: Cell Viability - LYMP2-011 (AID 969); also: nearly all actives have a fitted effect of over 60% in size
Conditions: LYMP2-011 lymphoblastoid cells viability; series mostly up to 92.2 µM
From the text: NIH Chemical Genomics Center [NCGC]
NIH Molecular Libraries Screening Centers Network [MLSCN]
National Institutes of Environmental Health Sciences [NIEHS]
National Toxicology Program [NTP]
We have developed a 1536-well cell-based assay for quantitative high throughput screening (qHTS) against a number of cell lines to determine in vitro cytotoxicity of small molecules. This particular assay uses a human lymphoblastoid cell line (LYMP2-011) purchased from Coriell Institute for Medical Research.
NCGC Assay Protocol Summary:
The CellTiter-Glo luminescent cell viability assay (Promega) is a homogeneous method to measure the number of viable cells in culture. The end point readout of this assay is based on quantitation of intracellular ATP, an indicator of metabolic activity, using the luciferase reaction. Luciferase catalyzes the oxidation of beetle Luciferin to oxyluciferin and light in the presence of ATP. The luminescent signal is proportional to amount of ATP present.
Using the CellTiter-Glo luminescent cell viability assay, the amount of cellular ATP was measured in the lymphoblastoid cell line with complete culture medium following compound treatment for 24 hours. The assay was performed in opaque white Kalypsys 1536-well plates. In the screen, tetraoctylammonium bromide was used as positive control. Library compounds were measured for their ability to cause acute toxicity in the cell line, as reflected by a decrease in intracellular ATP levels, in a concentration-dependent manner. […] AC50 values were determined from concentration-response data modeled with the standard Hill equation.
qHTS protocol for CellTiter Glo lymphoblastoid cellular assay
[Step] [Parameter] [Value] [Description]
1. Reagent; 5 uL; 2500 lymphoblastoid cells/well
2. Time; 5 hr; 37 C incubation
4. Controls; 23 nL; Tetraoctylammonium bromide 6.4pM to 92 uM
5. Time; 24 hr; 37 C incubation
6. Reagent; 5 uL; CellTiter Glo reagent
7. Time; 30 min; Room Temperature
8. Detection; Luminescence; Viewlux plate reader
Keywords: cell viability, cytotoxicity, lymphoblastoid cell line, luminescence, NTPHTS, NTPHTS_NCGC, NIEHS, DSSTox, MLSMR, MLSCN, NIH Roadmap, qHTS, NCGC
In the case of C=CCCl, the Potency is reported as “inactive”.
For N#CCCC#N, the Potency was “inactive”.
For CCCBr, the Potency was “inactive”.
In the case of CN=C=O, the Potency is reported as “inactive”.
For OCC(Cl)CCl (stereo not given), the Potency was “inactive”.
With BrCCc1ccccc1 the Potency was “inactive”.
In the case of CCCCCCCCCCCCCl, the Potency is reported as “inactive”.
For CCN(N=O)C(N)=O, the Potency was “inactive”.
With FC(Cl)(Cl)Cl the Potency was “inactive”.
With CCBr the Potency was “inactive”.
With O=[N+]([O-])c1c(Cl)c(Cl)c(Cl)c(Cl)c1Cl the Potency was “inactive”.
In the case of O=[N+]([O-])CCO, the Potency is reported as “inactive”.
In the case of CCC#N, the Potency is reported as “inactive”.
For CCN(CC)N=O, the Potency was “inactive”.
For CCCCOCC1CO1 (stereo not given), the Potency was “inactive”.
For CNC(=O)O/N=C/C(C)(C)S(C)=O (stereo not given), the Potency was “inactive”.
For COC(=O)c1ccccc1N, the Potency was “inactive”.
In the case of O=[N+]([O-])c1cc(Cl)c(Cl)cc1Cl, the Potency is reported as “inactive”.
For Nc1ccc(Cc2ccc(N)c(Cl)c2)cc1Cl, the Potency was “inactive”.
In the case of [O-][Cl+2]([O-])O, the Potency is reported as “inactive”.
In the case of ClCC(Cl)Cl, the Potency is reported as “inactive”.
In the case of C/C=C/C=O, the Potency is reported as “inactive”.
With Nc1cc(Cl)cc(Cl)c1 the Potency was “inactive”.
With O=C(O)C(Cl)(Cl)Br the Potency was “inactive”.
For C=COC(C)=O, the Potency was “inactive”.
For OC[P+](CO)(CO)CO, the Potency was 39.8 µM (active).
For COC(C)(C)C, the Potency was “inactive”.
With O=[N+]([O-])c1ccc(O)c([N+](=O)[O-])c1 the Potency was “inactive”.
For C=CCBr, the Potency was “inactive”.
With O=S(=O)(Cl)c1ccccc1 the Potency was “inactive”.
With O=C(Cc1ccccc1)OCc1ccccc1 the Potency was “inactive”.
With Nn1cnnc1 the Potency was “inactive”.
For C[N+](=O)[O-], the Potency was “inactive”.
In the case of Clc1cc(Cl)c(Cl)c(Cl)c1, the Potency is reported as “inactive”.
For Nc1ccc(-c2ccc(N)cc2)cc1, the Potency was “inactive”.
For Cc1ccc(N)c(C)c1, the Potency was “inactive”.
With CN(C)c1ccc(N=Nc2ccccc2)cc1 the Potency was “inactive”.
In the case of O=Cc1ccc2c(c1)OCO2, the Potency is reported as “inactive”.
For C1CC2OC2CC1C1CO1 (stereo not given), the Potency was “inactive”.
For CN(C)N=O, the Potency was “inactive”.
